Results with a measured potency or affinity are listed apart.
What was measured:
Staphylococcus aureus = settings: Concentration 32 ug.mL-1;; ASSAY_TEST Inhibition of Bacterial Growth; detection method Absorption (OD600); MEDIA CAMHB; plate type 384well; NBS; CORNING #3640; time 18 hr
Escherichia coli = settings: Concentration 32 ug.mL-1;; ASSAY_TEST Inhibition of Bacterial Growth; detection method Absorption (OD600); MEDIA CAMHB; plate type 384well; NBS; CORNING #3640; time 18 hr

| SMILES | Inhibition (Staphylococcus aureus) | Inhibition (Escherichia coli) |
| --- | --- | --- |
| O=C(Cn1nc2c(N3CCOCC3)nccn2c1=O)NCc1cc(F)cc(F)c1 | 7.03% | -4.76% |
| CSc1cccc(NC(=O)Cn2nc3ccc(SC4CCCCC4)nn3c2=O)c1 | -9.19% | -2.76% |
| Cc1ccc2c(c1)N(C(=O)Cn1nc3ccc(S(=O)(=O)C(C)(C)C)nn3c1=O)CCO2 | 10.43% | 3.75% |
| Cc1ccc(NC(=O)Cn2nc3ccc(-c4ccc(C)c(C)c4)nn3c2=O)cc1 | 12.01% | -5.02% |
| COc1cccc(Sc2nc3ccccc3n3c(=O)n(CC(=O)N4CCCc5ccccc54)nc23)c1 | -3.45% | -7.6% |
| Cc1cc(C)cc(N(Cc2cc(F)cc(F)c2)S(=O)(=O)c2cccn3c(C)nnc23)c1 | 9.54% | -1.86% |
| CCOc1ccc(-n2ccn3c(SCC(=O)c4ccc(C)cc4)nnc3c2=O)cc1 | 16.97% | -1.19% |
| Cc1cc(C)cc(NC(=O)Cn2nc3c4cc(-c5ccc(C)c(C)c5)nn4ccn3c2=O)c1 | 5.77% | -4.98% |
| Cc1ccc(Sc2nccn3c(=O)n(CC(=O)N4CCN(c5ccccc5)CC4)nc23)c(C)c1 | -10.57% | -12.78% |
| COc1cccc(-n2ccn3c(SCC(=O)c4ccc(C)cc4C)nnc3c2=O)c1 | 12.17% | -2.43% |
| Cc1cccc(NC(=O)c2ccc3nnc(SCC(=O)Nc4ccc(Br)cc4)n3c2)c1 | 11.58% | 0.25% |
| COc1ccc(NC(=O)Cn2nc3c4c5c(sc4ncn3c2=O)CCCC5)cc1 | 2.3% | -5.34% |
| CCOc1ccccc1CNC(=O)CCc1nnc2ccc(-c3ccc(C)cc3)nn12 | 9.96% | -0.64% |
| COc1ccccc1-n1ccn2c(SCc3ccc(C)cc3)nnc2c1=O | 4.53% | -10.18% |
| CCOC(=O)N1CCN(C(=O)CCc2nnc3c4cc(-c5ccc(F)cc5)nn4ccn23)CC1 | 10.85% | 2.2% |
| COc1ccc(-c2cc3c4nn(CC(=O)Nc5ccc(C)c(C)c5)c(=O)n4ccn3n2)cc1 | 9.35% | 6.79% |

| SMILES | Inhibition (Staphylococcus aureus) | Inhibition (Escherichia coli) |
| --- | --- | --- |
| Cc1ccc(NC(=O)Cn2nc3ccc(-c4ccc(Cl)cc4)nn3c2=O)cc1F | 3.27% | -3.59% |
| CCOC(=O)c1ccc(NC(=O)Cn2nc3c4cc(-c5ccc(C)cc5)nn4ccn3c2=O)cc1 | -5.61% | -8.93% |
| Cc1ccc(-c2cc3c4nn(CC(=O)Nc5ccc(F)cc5)c(=O)n4ccn3n2)cc1C | -6.62% | -8.95% |
| Cc1ccc(NC(=O)Cn2nc3ccc(SC4CCCCC4)nn3c2=O)c(Cl)c1 | -1.24% | -5.46% |
| CCOC(=O)c1ccc(NC(=O)Cn2nc3c(N4CCOCC4)nccn3c2=O)cc1 | 2.06% | -3.52% |
| COc1ccc(NC(=O)Cn2nc3c4cc(-c5ccc(OC)cc5)nn4ccn3c2=O)cc1 | 8.44% | 2.94% |
| O=C(Cn1nc2c(N3CCOCC3)nccn2c1=O)Nc1cccc(C(F)(F)F)c1 | 4.69% | -2.32% |
| COc1ccc(-c2cc3c4nn(CC(=O)Nc5ccc(OC)c(OC)c5)c(=O)n4ccn3n2)cc1 | 2.65% | 2.66% |
| CC(C)c1ccc(N(Cc2ccc(Cl)cc2)S(=O)(=O)c2cccn3cnnc23)cc1 | 8.06% | 3.76% |
| CCc1ccc(N(Cc2cccc(C)c2)S(=O)(=O)c2cccn3c(C)nnc23)cc1 | -11.31% | 0.34% |
| CCOC(=O)c1ccc(NC(=O)Cn2nc3ccc(Sc4ccccc4)nn3c2=O)cc1 | 9.67% | -3.7% |
| Cc1ccc(-c2ccc3nn(CC(=O)Nc4ccc(Br)cc4F)c(=O)n3n2)cc1 | 3.77% | -3% |
| O=c1c2sccc2n2c(SCc3cccc(C(F)(F)F)c3)nnc2n1Cc1ccc(F)cc1 | 9.81% | -1.38% |
| CCc1ccc(NC(=O)Cn2nc3c(Sc4ccccc4)nccn3c2=O)cc1 | 6.66% | -4.33% |
| C=Cc1ccc(CN(c2ccc(C(C)C)cc2)S(=O)(=O)c2cccn3cnnc23)cc1 | 7.94% | 0.1% |
| Cc1nnc2c(=O)n(CC(=O)Nc3ccc(F)cc3F)c3ccccc3n12 | 10.56% | -0.32% |
